Measured values from PubChem BioAssay AID1159580 (chemical genetic matrix, 2015).
Out of some 5,500 compounds screened, about 2,000 (36%) were called active. Roughly 18% stayed inconclusive and do not appear here. Cut-off read from the data, not from the text of the source: active = normalized growth mostly below about 0.91 (no sharp cut-off); inconclusive = no clear call, values can overlap the other calls; inactive = mostly above about 0.92. The list shows a part of the results.

Test: chemical genetic growth profiling, strain panel (AID 1159580);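 note: tested at 20 µM; growth read once vehicle control cultures reached saturation at 30 °C; 1 = growth at the plate median or of vehicle wells; lower values mean less growth of the strain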
Conditions: S. cerevisiae deletion strains, growth OD

Measured: normalized growth

COc1ccc(NC(=O)/C=C/c2ccc(Cl)cc2)cc1
inactive: locus YAL013W, strain DEP1, active compounds read low 0.992 | locus YAL040C, strain CLN3, active compounds read low 0.958 | locus YCL061C, strain MRC1 (second series), active compounds read low 1 | locus YDR150W, strain NUM1, active compounds read low 1 | locus YDR363W, strain ESC2, active compounds read low 1.01 | locus YER002W, strain NOP16, active compounds read low 0.956 | locus YGR229C, strain SMI1, active compounds read low 0.986 | locus YJR075W, strain HOC1, active compounds read low 0.98 | locus YMR307W, strain GAS1, active compounds read low 1.02 | locus YNL175C, strain NOP13, active compounds read low 0.966 | locus YNL197C, strain WHI3, active compounds read low 0.977 | locus YNL224C, strain SQS1, active compounds read low 1 | locus YOR083W, strain WHI5 (second series), active compounds read low 0.961 | locus YPL241C, strain CIN2, active compounds read low 1.01
